The campaign covered roughly 360,000 compounds. About 4,600 (1.3%) were called active.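 How the source made its calls: active means percent inhibition above its own plate's cutoff, namely the mean of that plate's compound wells plus 3 SD; inactive means the rest.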 What follows is part of a selection rich in actives, with near analogues and random picks from the rest.
Target: Muscarinic acetylcholine receptor M1 (Homo sapiens) (UniProt P11229)
Assay: CHRM1 blockers of acetylcholine calcium response – CHO-K1 cells, Fluo-8 calcium fluorescence, 1536-well, primary screen (AID 588852);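 further: peak over basal fluorescence ratio during 140 s after agonist addition; 0% = ACh EC80 plus DMSO and 100% = DMSO alone without agonist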
Conditions: CHO-K1 hM1, Fluo-8 calcium fluorescence, ACh EC80 antagonist; at 3 µM; hits give high values

Muscarinic acetylcholine receptor M1 (Homo sapiens), sequence (P11229 whole entry, looked up): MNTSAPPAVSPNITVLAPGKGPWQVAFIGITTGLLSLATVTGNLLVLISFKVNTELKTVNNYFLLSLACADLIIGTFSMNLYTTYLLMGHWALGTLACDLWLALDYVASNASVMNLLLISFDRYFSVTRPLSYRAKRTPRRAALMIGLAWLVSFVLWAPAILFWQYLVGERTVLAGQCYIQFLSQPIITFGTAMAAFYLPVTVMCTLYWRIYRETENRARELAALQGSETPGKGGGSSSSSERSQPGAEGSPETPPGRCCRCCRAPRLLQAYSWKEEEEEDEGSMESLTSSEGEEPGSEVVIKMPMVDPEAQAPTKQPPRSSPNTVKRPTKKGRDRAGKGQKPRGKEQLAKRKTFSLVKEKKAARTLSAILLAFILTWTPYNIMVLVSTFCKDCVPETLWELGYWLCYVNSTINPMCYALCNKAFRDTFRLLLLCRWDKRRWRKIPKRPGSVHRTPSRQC

SMILES	inhibition
CCC(C)NCCOCCOc1ccc(Br)cc1C (stereo not drawn)	34.6% (active)
COc1ccc(S(=O)(=O)N2CCCCCC2)cc1C(=O)N(C)Cc1cccc(OC)c1OC	-2.19% (inactive)
Cc1onc(-c2ccccc2)c1-c1nnc(COC(=O)c2ccc(N(C)C)cc2)o1	99.9% (active)
COc1ccc(C(C#N)=C2C=CC(=NO)c3ccccc32)cc1	22% (inactive)
CC(C(=O)Nc1ccc(S(=O)(=O)N2CCCC2)cc1)N(C)Cc1ccc(F)cc1 (stereo not drawn)	53.5% (active)
OCCc1ccc(NCCc2ccco2)cc1	0.71% (inactive)
O=c1c2c(ncn1Cc1ccccc1)nc1n2CCC1	-9.57% (inactive)
CC1(Cc2cccc(C#N)c2)C(=O)Nc2ccc(-c3cccc(C(F)(F)F)c3)cc21 (stereo not drawn)	-21.5% (inactive)
CC(C)Oc1cc(F)ccc1-c1cc(C(=O)Nc2ccc(F)cc2)[nH]n1	5.41% (inactive)
CCOc1ccc(CCN2C(=S)N([C@@H](CC(C)C)CN3CCC[C@@H]3CN3C(=S)NC[C@@H]3Cc3ccc(O)cc3)C[C@@H]2CC(C)C)cc1	5.64% (inactive)
CCOC(=O)N1CCN(Cc2nnc(-c3ccccc3Cl)o2)CC1	-15.1% (inactive)
Cn1c(-c2ccc(C(F)(F)F)cc2)cc2onc(-c3ccccc3)c2c1=O	2.31% (inactive)
CN(Cc1ccccc1)CC(O)COc1ccc(CNCc2cc3ccccc3s2)cc1 (stereo not drawn)	15.1% (inactive)
O=C(C1CCC1)N1CCc2cc(S(=O)(=O)NCc3cccnc3)ccc21	-15.2% (inactive)
Cc1cc(Nc2cc(N3CCN(C)CC3)nc(Sc3ccc(NC(=O)C4CC4)cc3)n2)n[nH]1	-2.83% (inactive)
CC(C)C(NC(=O)c1c(F)cccc1F)C(=O)NNC(=O)c1ccccc1 (stereo not drawn)	7.65% (inactive)
O=C(c1cc(Cl)cc(Cl)c1)N1CCC(=O)N(C(COCc2ccccc2)Cc2ccccc2)CC1 (stereo not drawn)	7.3% (inactive)
Cc1ccc(S(=O)(=O)N2CCOCC2)cc1C(=O)NCc1ccc(F)cc1	9.1% (inactive)
CCCCCCCCCCOC(=O)Cn1c(COc2ccc(C)cc2)[n+](C)c2ccccc21	30.8% (inactive)
Cc1ccccc1NC(=O)COc1cccc2c1CCNC2=O	-7.58% (inactive)
CC(=O)Nc1ccc(Nc2ncnc3c2nnn3Cc2ccccc2Cl)cc1	-1.5% (inactive)

SMILES	inhibition
COc1cccc(NC(=O)Nc2nnc(N3CCCCC3C)s2)c1 (stereo not drawn)	-9.08% (inactive)
O=C(Nc1ccc(F)cc1)C1CCN(C(=O)c2ccc([N+](=O)[O-])cc2)CC1	-0.31% (inactive)
Cc1nc2ccccc2cc1OCc1ccc(F)cc1	18% (active)
CC(O)(c1cccc(F)c1)c1nc(-c2ccc3c(c2)OCO3)cs1 (stereo not drawn)	1.89% (inactive)
CCc1ccc(CN(C)C(C)C(=O)Nc2ccc(S(=O)(=O)N3CCCC3)cc2)cc1 (stereo not drawn)	88.9% (active)
FC(F)(F)c1ccccc1Cc1c(-c2ccccc2)nc2c3ccccc3ccn12	-26% (inactive)
CN(C)c1cc[n+](Cc2ccccc2)cc1	21.7% (inactive)
CCC(C(=O)Nc1ccc(C(C)C)cc1)c1ccccc1 (stereo not drawn)	37.1% (active)
CCN(Cc1ccncc1)C(=O)c1cccc(S(=O)(=O)N2CCOCC2)c1	-4% (inactive)
Cc1ccc(C)c(N2CCN(C(=O)CCCCCn3c(=S)[nH]c4ccc(N5CCOCC5)cc4c3=O)CC2)c1	39.5% (active)
CC(C)c1cccc(C(C)C)c1Nc1cn[nH]c1	-0.55% (inactive)
CCN(CC)CCCC(C)n1c2nc(=O)[nH]c(=O)c-2nc2cc(Cl)ccc21 (stereo not drawn)	49.8% (active)
COc1cc(NC(=O)COc2ccccc2Cl)ccc1NC(=O)C(C)C	6.01% (inactive)
CC(C)c1nc2oc3c(N4CCN(C)CC4)ncnc3c2c2c1CCC2	-4.82% (inactive)
CN(C)CCCCCN(C)Cc1cc2ccccc2o1	-3.73% (inactive)
Cc1cn([C@H]2C[C@H](O)[C@@H](/C=C/C(=O)NCCCc3ccccc3)O2)c(=O)[nH]c1=O	-25.2% (inactive)
COc1ccc(C2CC(c3cccs3)=NN2C(=O)CSc2nncs2)cc1OC (stereo not drawn)	-3.74% (inactive)
O=C(CSc1nc(=O)n2ccccc2n1)Nc1ccc2c(c1)OCCO2	35.3% (active)
CCOC(=O)c1ccc(NC(=O)CS(=O)(=O)c2cn(CC)c3ccccc23)cc1	-2.75% (inactive)
NC1=NC(=O)C2(COC(c3ccccc3Cl)OC2)S1 (stereo not drawn)	-9.62% (inactive)
C[C@@H]1CN([C@H](C)CO)C(=O)CCCn2nncc2CO[C@@H]1CN(C)S(=O)(=O)c1cccc(C#N)c1	-0.77% (inactive)

SMILES	inhibition
CN1/C(=c2/s/c(=C3/C(=O)N(c4ccccc4)NC3=Nc3ccccc3)n(C)c2=O)C(C)(C)c2ccccc21	12.2% (inactive)
FC(F)(F)c1cccc(NC(=S)Nc2cccc(Cl)c2)c1	27.5% (active)
O=C(/C=C(O)/C=C/c1ccc(O)cc1)/C=C/c1ccc(O)cc1	33.7% (active)
CN(Cc1ccccc1)C(=O)COc1ccccc1	1.72% (inactive)
CCCCC[C@H]1CN(C2CCCCC2)C(=O)[C@@H]1CC(=O)NCc1ccc(OC)cc1	-1.3% (inactive)
COc1cccc(NC(=O)CN(C)C(=O)c2cc(Cl)nc3ccccc23)c1	-8.88% (inactive)
CSc1nsc(SC)c1NC(=O)OC1CCCCC1	-9.68% (inactive)
N#C/C(=C\c1ccc(N2CCOCC2)o1)C(=O)N1CCOCC1	-4.72% (inactive)
CCc1ccc([C@@H]2CC(=O)[C@@H]3CN(S(=O)(=O)c4ccc(C)cc4)[C@H](c4ccc(Cl)cc4)C[C@@H]3N2S(=O)(=O)c2ccc(C)cc2)cc1	-3.63% (inactive)
CCCCOc1ccc(C(=O)NN2CCN(C)CC2)cc1	44.4% (active)
CCN(C(=O)COC(=O)c1c(C)nn(-c2ccccc2)c1Cl)c1c(N)n(Cc2ccccc2)c(=O)[nH]c1=O	-4.94% (inactive)
CCCC[C@@H]1CN=C(N)N1CCc1cccc(F)c1	18.6% (inactive)
CCC(C)N1C(=O)S/C(=C/c2ccc(Sc3nc4ccccc4[nH]3)o2)C1=O (stereo not drawn)	32.9% (active)
COC(=O)c1ccc(NC(=O)CSc2nnc(C3CC3)n2C)cc1	-9.89% (inactive)
Oc1cccc2cc(-c3ccncc3)cnc12	-21.3% (inactive)
COc1ccc(/C=C2\SC(=S)N(CCC(=O)N3CCOCC3)C2=O)cc1OC	-11% (inactive)
CC(=O)Nc1ccc(-c2cn3cccnc3n2)cc1	-2.56% (inactive)
CCSc1nsc(NC(=O)Nc2cccc(C(C)=O)c2)n1	51.1% (active)
Cc1cc(C)cc(OCC(=O)Nc2ccc(S(=O)(=O)Nc3ccccn3)cc2)c1	-5.97% (inactive)
CC(=O)N(Cc1cc(=O)[nH]c2ccccc12)c1ccc(C)cc1C	-12.4% (inactive)
CCOC(=O)[C@H]1[C@H]2COc3cc(OC)ccc3[C@@H]2N2C(=O)CN(Cc3ccc(Cl)cc3)C(=O)[C@@]12C	-8.3% (inactive)
